Experimental findings from PubChem BioAssay AID1490 (National Center for Advancing Translational Sciences (NCATS), 2009) are described below.

About 11,000 (3.5%) of roughly 310,000 compounds were called active. Inconclusive results (about 4%) are left out. For the sample, actives were picked, then their nearest neighbours and some compounds at random. Unmarked numbers belong to inactive results. Calls follow the shape of the dose curve; as a rule, active = well fitted inhibition curve with a large enough effect; inconclusive = small, poorly fitted or top-dose-only effect, or another doubt; inactive = no such curve, though single readings can be large or run the other way.
Potency is read from the fitted curve at half-maximal effect.

The target of this experiment is 4'-phosphopantetheinyl transferase ffp (Bacillus subtilis) (UniProt Q9F4F7). The experiment is described as follows: qHTS Assay for Inhibitors of Bacillus subtilis Sfp phosphopantetheinyl transferase (PPTase).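 Also: the enzyme is Sfp with the accession as filed and its product quenches rhodamine fluorescence.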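 As to largest response in the series, negative = inhibition: 0% = enzyme reaction without inhibitor and -100% = no enzyme wells.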 To be noted: Biochemical Sfp PPTase activity. In short, it runs like this:
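Fluorescence-quenching assay with 15 nM Sfp, 5 uM rhodamine-CoA and 12.5 uM BHQ-2-labelled ybbR peptide in pH 7.6 Hepes/MgCl2 buffer. Enzyme was pre-incubated with compound for 15 min at room temperature. Rate was taken from the 30-min fluorescence change (525/598 nm).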
On to `C#CC(CCN1CCCCC1)(OC)c1ccccc1` (configuration not stated), for which the largest response in the series, negative = inhibition was 23.4%.
`Oc1c(C=Nc2cccc3nsnc23)ccc2ccccc12`: the Potency is 44.7 µM (active).
For the compound `O=C(N/N=C/c1ccccn1)c1cccc(NC(=O)c2ccc(Cl)cc2)c1`, the largest response in the series, negative = inhibition is 10.1%.
Still for that read-out and setting: next, `COc1cccc(CCNC(=O)c2cccc(NC(=O)C3=C(C)OCCS3)c2)c1`: 3.98%.
As for `CCOc1ccc2nc(NCCNC(=O)C(C)(C)C)c(C)cc2c1`, the largest response in the series, negative = inhibition was 17.3%.
Same read-out and setting: to `O=C1C(=O)N(CCCO)C(c2ccccc2)/C1=C(\O)c1ccc(Br)cc1` (configuration not stated) belongs 6.17%.
The same measure, in the same setting: to `Cc1ccc(-c2nc3ccccc3[nH]c2=O)cc1` belongs 9.46%.
In the case of `CCc1cccc(NC(=O)CCCN2C(=O)C(c3ccccc3)Oc3cccnc32)c1` (configuration not stated), the largest response in the series, negative = inhibition was 11.6%.
For the compound `CSc1ccccc1NC(=O)c1cc(C2CC2)on1`, the Potency was 17.8 µM (active).
As to `Cc1cccc(OCc2ccc(C(=O)Nc3ccc(F)cc3)cc2)c1`, the largest response in the series, negative = inhibition was 10.4%.
Same read-out and setting: to `COc1cc(Cl)c(C)cc1NC(=O)CSc1nnc(-c2cccnc2)n1Cc1ccco1` belongs -18.1%.
Same read-out and setting: next, `CC(NS(=O)(=O)c1ccc(Br)cc1)C(=O)NCC1CCCO1` (configuration not stated): 16.5%.
Turning to `O=C(N=C1SC2CS(=O)(=O)CC2N1c1cc(Cl)ccc1Cl)C1CC1` (configuration not stated), the largest response in the series, negative = inhibition was 8.66%.
On the same count and under the same terms, next, `CC1CC(C)CN(CCCNC(=O)c2csc3c2CCCCC3)C1` (configuration not stated): 5.49%; `O=C(c1ccc(Cl)cc1)c1cnc(Nc2ccccc2)s1`: -3.35%.
For the compound `COc1cc(C2C(C(=O)c3ccco3)=C(O)C(=O)N2c2cc(C)on2)ccc1OCc1ccccc1` (configuration not stated), the largest response in the series, negative = inhibition was 0.107%.
In the case of `Cc1cc(C(=O)N/N=C/c2ccc(O)c([N+](=O)[O-])c2)c(C)n1-c1ccc(F)cc1`, the largest response in the series, negative = inhibition is -9.8%.
In the case of `Cc1cccc(Oc2c([N+](=O)[O-])c(=O)n(C)c3ccccc23)c1`, the Potency is 6.31 µM (active).
For the compound `Cc1ccc(-c2c3c(=O)n(C)c(=O)n(C)c3cn2-c2ccccc2O)cc1`, the Potency is 56.2 µM (active).
As to `Cc1ccc(S(=O)(=O)N(Cc2ccccc2)c2ccccn2)cc1[N+](=O)[O-]`, the largest response in the series, negative = inhibition is 11.4%.
On the same count and under the same terms, next, `Cc1ccccc1CNC(=O)CCC(=O)N1Cc2ccccc2Oc2ncccc21`: 19%.
With `CC(=O)N1Cc2ccccc2CC1C(=O)O` (configuration not stated), the largest response in the series, negative = inhibition is 6.16%.
On to `O=C(CSc1nc2ccccc2o1)N/N=C/c1ccccc1C(=O)O`, for which the Potency was 44.7 µM (active).
For the compound `CCN(CC)CCN1C(=O)C(=O)/C(=C(/O)c2ccc(OC)c(OC)c2)C1c1ccccn1` (configuration not stated), the Potency was 56.2 µM (active).
Regarding `CCN1CCN(C(c2cccnc2)c2cc(Cl)c3cccnc3c2O)CC1` (configuration not stated), the Potency is 39.8 µM (active).
As for `N#Cc1c(N)sc2c1CCN(C(=O)OCc1ccccc1)C2`, the Potency was 20 µM (active).
Regarding `CCOC(=O)C1=C(CN2CCc3ccccc32)NC(=O)NC1c1cccc([N+](=O)[O-])c1` (configuration not stated), the largest response in the series, negative = inhibition is 3.8%.
`O=[N+]([O-])c1ccc(N=Cc2c(O)ccc3ccccc23)cc1`: the largest response in the series, negative = inhibition is -6.3%.
Regarding `O=C1COc2ccc(S(=O)(=O)NCCc3ccc(Cl)cc3)cc2N1`, the largest response in the series, negative = inhibition is 13.2%.
In the case of `CCc1nnc(NC(=O)/C=C/c2ccc(C)o2)s1`, the largest response in the series, negative = inhibition was 1.89%.
As to `O=C(CSc1nnc(-c2cccs2)n1Cc1ccco1)c1ccc2c(c1)OCO2`, the Potency was 56.2 µM (active).
For `COc1cccc(CNC(=O)CN(C)S(=O)(=O)c2ccc3c(c2)c(=O)n(C)c(=O)n3C)c1`, the largest response in the series, negative = inhibition was -4.3%.
The same measure, in the same setting: next, `Cc1ccnc(SCC(N)=O)n1`: 7.56%; `Cc1n[nH]c(=O)nc1N/N=C/c1cccs1`: 4.06%; `Cc1ccc(CCN2CC(C(=O)NCCc3ccccc3)CC2=O)cc1` (configuration not stated): 20.9%.
Regarding `Cc1ccccc1NC(=O)C1CCCN(C(=O)NCc2ccccc2)C1` (configuration not stated), the largest response in the series, negative = inhibition is -0.998%.
On the same count and under the same terms, next, `COc1ccc(CNC(=O)C2CCN(C(=O)c3ccco3)CC2)cc1`: 5.46%; `Cc1ccc(NC(=S)Nc2ccc(F)cc2)cc1`: 5.93%.
On the same count and under the same terms, next, `Cn1c(CCN2CCCC2)nc2cc(NS(=O)(=O)c3ccccc3)ccc21`: 1.01%; `Cc1cccn2c(=O)c(C=O)c(Nc3ccc(S(N)(=O)=O)cc3)nc12`: 12.7%.
Still for that read-out and setting: next, `Cc1ccc(-n2c(C)nnc2SCC(=O)NC2CC2)cc1`: 4.57%.
As to `O=S(=O)(NCCNS(=O)(=O)c1ccccc1)c1ccccc1`, the largest response in the series, negative = inhibition was 14.7%.
The same measure, in the same setting: next, `COc1ccc(CNC(=O)C2CCN(S(=O)(=O)c3ccc(SC)cc3)CC2)cc1`: 8.97%.
Regarding `CCC(CC)COC(=O)C1=C(C)NC(=O)NC1c1ccc([N+](=O)[O-])cc1` (configuration not stated), the largest response in the series, negative = inhibition is 7.14%.
On to `COc1ccc(Cl)cc1NC(=O)CCN1CCOCC1`, for which the largest response in the series, negative = inhibition is 13.9%.
Same read-out and setting: next, `CCOC(=O)c1ccccc1NC(=O)CC1Nc2ccccc2NC1=O` (configuration not stated): 5.03%; `O=C(CN1CCCCCC1)Nc1c(Cl)cc(Cl)cc1Cl`: 6.16%.
For `COCCNC(=O)C1CCN(C(=O)C2CC(=O)N(c3ccc(C)cc3)C2)CC1` (configuration not stated), the largest response in the series, negative = inhibition is 10.9%.
In the case of `Cc1ccc(S(=O)(=O)N2CCC(C(=O)NCC3CCCO3)CC2)cc1` (configuration not stated), the largest response in the series, negative = inhibition was 21.8%.
On the same count and under the same terms, next, `COc1cccc(NC(=O)C2C(c3ccccc3)C2(Cl)Cl)c1` (configuration not stated): 11.1%.
Consider `Cc1occc1C(=O)NC1CCCN(Cc2ccc(CC(C)C)cc2)C1` (configuration not stated), for which the largest response in the series, negative = inhibition is 10%.
Still for that read-out and setting: to `CCOC(CNC(=O)C1CCN(S(=O)(=O)c2ccc3nc4c(c(C(=O)O)c3c2)CC(C)CC4)CC1)OCC` (configuration not stated) belongs 9.57%.
As for `O=C(CN(Cc1ccc(Br)cc1)S(=O)(=O)c1ccccc1)NCc1ccncc1`, the largest response in the series, negative = inhibition was -4.2%.
Turning to `CCOc1ccc(-c2nnn(CC(=O)N3CCN(c4ccc(OC)cc4)CC3)n2)cc1OCC`, the largest response in the series, negative = inhibition is 20.4%.
As to `Cc1ccc(NN=Nc2nc3c([nH]2)c(=O)n(C)c(=O)n3C)cc1`, the Potency was 25.1 µM (active).
As to `CC(=O)N1CC[n+]2c(-c3ccc([N+](=O)[O-])cc3)csc21`, the Potency was 5.62 µM (active).
In the case of `COc1ccccc1N1CCN(/N=C\C(Br)=C\c2ccccc2)CC1`, the Potency was 31.6 µM (active).
On to `Cc1ccccc1/C=C\c1nc(O)c([N+](=O)[O-])c(=O)[nH]1`, for which the largest response in the series, negative = inhibition is 2.6%.
Same read-out and setting: to `Cn1c(=O)[nH]c(=O)c2c1nc(Br)n2CCCCSc1nc2ccccc2o1` belongs 3.31%.
Same read-out and setting: to `NC(=O)c1nsc(C(=O)N(CCCN2CCOCC2)C(C(=O)NC2CCCCC2)c2ccc(Cl)cc2)c1N` (configuration not stated) belongs 15%; to `C=CCn1c(C23CC4CC(CC(C4)C2)C3)n[nH]c1=S`, 14.6%.
Same read-out and setting: next, `CCS(=O)(=O)Nc1ccc(C(=O)NCCSc2ccccc2)cc1`: 22%.
